# Screens deposited in PubChem BioAssay by several laboratories.
# EBV LMP1 NFkB – EBV LMP1-driven NF-kappaB luciferase reporter inhibitors, primary screen, cell-based, luminescence, single point. 350,000 tested, 0.69% active. inhibition, % at 12.5 µM. LMP1-induced NF-kappaB luciferase reporter cells; in the data active = inhibition above about 41%; inconclusive = no clear call, values can overlap the other calls;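 also: 0% = neutral control wells and 100% = reference inhibitor control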
# EWS-Fli inh – EWS/Fli-driven NR0B1 reporter inhibitors, primary screen, A673 cells, NR0B1 luciferase, luminescence, MLPCN library | AID 651661, 2012 | 350,000 tested, 0.67% active | inhibition, % at 12.6 µM | viability-normalised;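 active = mean inhibition of at least 50% after viability correction, with every replicate also passing that limit; inconclusive = mean reaches 50% but only one of two replicates passes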;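 also: firefly luciferase signal divided by Alamar Blue viability fluorescence both relative to DMSO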
# PAX8 reporter – inhibitors of PAX8-driven TPO luciferase reporter, primary screen, RMG-I cells, single concentration; 360,000 tested, 1.2% active; SteadyGlo, 24 h; inhibition, % at 12.6 µM;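 active = mean replicate inhibition at least 60% with every replicate also reaching 60%; inconclusive = only one of the two criteria is met; inactive = mean below 60% and not all replicates reaching 60%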;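 also: luciferase light reporting Pax8 driven TPO promoter activity; plate controls were median of neutral control wells for no effect and mitoxantrone controls for full effect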
# TWEAK Fn14 block – inhibitors of TWEAK-Fn14 signaling, primary screen, luciferase reporter cells, uHTS. TWEAK-stimulated Fn14 reporter cells, luciferase luminescence, 8 h. inhibition, % at 10 µM. 360,000 tested, 2% active. AID 1159606, 2016; in the data active = inhibition above about 50%
# LGR2 antag – inhibitors of bursicon-induced LGR2 CRE-luciferase signal, primary screen, cell-based, HEK293, CRE-luciferase reporter, bursicon stimulation | Drosophila bursicon receptor LGR2 (rickets) | bursicon-stimulated, 4 h | inhibition, % at 9.99 µM | 380,000 tested, 0.35% active;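 active = drop in luminescence signal, shown as inhibition above about 50% in the replicate tests, limit read from the data, passing the limit was not always enough; inconclusive = probably only some replicates passing the limit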;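 also: agonist challenge used bursicon conditioned medium at about half maximal strength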
# TROY NFkB inh – inhibitors of TROY-driven NF-kB signaling, primary screen, Q293 LMP1-TROYcd cells, NF-kB luciferase, uHTS. Q293 LMP1-TROYcd NF-kB luciferase reporter, 4 h. inhibition, % at 10 µM. 360,000 tested, 0.98% active;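 active = compounds whose plate-normalised and pattern-corrected inhibition of the luciferase reporter signal at the single screening dose is 50% or more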
# The depositor's hits bear a star; ? = inconclusive; . = not tested or not shown. Only some compounds are listed: those with a hit (about 3.1% of all), similar ones and a draw of the others.
SMILES,EBV LMP1 NFkB,EWS-Fli inh,PAX8 reporter,TWEAK Fn14 block,LGR2 antag,TROY NFkB inh
C[C@H]1CN([C@@H](C)CO)C(=O)c2c(c3ccccc3n2C)-c2ccccc2CO[C@@H]1CN(C)C(=O)CCC(F)(F)F,.,24,65*,.,7,.
C[C@H](CO)N1C[C@H](C)[C@H](CN(C)C(=O)c2ccccc2)OCCCC[C@H](C)Oc2ccc(NC(=O)c3ccncc3)cc2C1=O,.,-6,3,.,14,.
CCNC(=O)C[C@H]1CC[C@H]2[C@H](COc3ccc(NC(C)=O)cc3C(=O)N2C)O1,.,-1,-24,.,-2,.
CCCC(=O)Nc1ccc2c(c1)OC[C@@H](C)N(C(=O)c1cnccn1)C[C@@H](C)[C@@H](OC)CN(C)C2=O,.,-9,-25,.,2,.
Cc1ccc(S(=O)(=O)c2ccc([N+](=O)[O-])o2)cc1,?,43,127*,102*,?,59*
COc1ccc(C(=O)/C=C/C(=O)N(CC(=O)NC2CCCCC2)CC2CCCO2)c(O)c1 (stereo not drawn),29,56*,82*,84*,104*,50*
COC(=O)N1C(=O)[C@](c2ccccc2)(C2CCCCC2)N1C(=O)OC,0,12,10,51*,.,17
O=C(NCc1ccco1)/C(=C\C=C\c1ccccc1)NC(=O)c1ccccc1Br,10,-4,-8,7,-10,70*
CCC(C)(C)c1ccc(OCCCC[n+]2cccc(C)c2)c(C(C)(C)CC)c1,24,0,71*,77*,.,48
Cc1ccc(C(=O)N/C(=C/c2ccc(Cl)cc2)C(=O)NCC2CCCO2)cc1 (stereo not drawn),2,.,-5,77*,9,18
COc1ccc(C=C2OC(=O)C(C(C)=O)=C2O)cc1,51*,18,-31,13,4,-20
CN1C(=O)c2cc(NC(=O)Nc3ccccc3)ccc2OC[C@@H]2O[C@H](CC(=O)NC3CCC3)CC[C@H]21,.,9,-3,.,0,.
COc1ccc(NC(=O)N(C)C[C@@H]2Oc3ccc(NC(=O)Cc4ccccc4)cc3C(=O)N([C@@H](C)CO)C[C@@H]2C)cc1,.,3,-20,.,13,.
O=C1O[C@@H](c2ccccc2)[C@@H](c2ccccc2)N2[C@@H](c3ccccc3OCCO)[C@]3(C(=O)Nc4ccc(C#CCCO)cc43)[C@@H](C(=O)N3CCCCCCC3)[C@H]12,.,13,93*,.,.,.
COCC(=O)N(C)C[C@H]1Oc2cc(C#CCC3CCCC3)ccc2S(=O)(=O)N([C@H](C)CO)C[C@H]1C,.,-6,69*,.,16,.
C[C@H]1CCCCO[C@@H](CN(C)S(=O)(=O)c2ccc(Cl)cc2)[C@@H](C)CN([C@@H](C)CO)C(=O)c2cc(NC(=O)NC3CCCCC3)ccc2O1,.,6,58,.,?,.
Cc1ccc2nc(SCC3CCCCO3)[nH]c2c1 (stereo not drawn),37,28,-13,71*,10,33
C/C(=N\NC(=O)c1ccc(F)cc1)c1ccccn1,5,-31,63*,-14,-45,-71
Cc1cc(Br)cn2c(Cc3ccccc3)c(-c3ccco3)nc12,.,6,11,85*,5,6
CCOC(=O)c1nc(NCc2ccccc2C)c2ccccc2n1,2,-8,11,16,-3,-10
O=[N+]([O-])c1ccc(NC(=S)NCCc2ccc(F)cc2)cc1,-3,-6,81*,66*,29,27
COc1ccc(S(=O)(=O)Nc2ccc3c(c2)CC(=O)N([C@H](C)CO)C[C@H](C)[C@@H](CN(C)C(=O)Nc2ccc(C(F)(F)F)cc2)O3)cc1,.,9,-2,.,0,.
Cc1cccc(CN2CCc3c([nH]c4ccccc34)C2)c1,13,6,-3,6,7,21
O=C(/C=C\Nc1ccccn1)c1ccccc1,33,.,.,76*,.,1
C[C@H]1CN([C@@H](C)CO)C(=O)Cc2cc(NC(=O)Nc3ccc(F)cc3)ccc2O[C@H]1CN(C)Cc1ccc2c(c1)OCO2,.,-12,-13,.,4,.
SMILES,EBV LMP1 NFkB,EWS-Fli inh,PAX8 reporter,TWEAK Fn14 block,LGR2 antag,TROY NFkB inh
COc1cc(CC(=O)N(c2ccccc2)c2nc(C)cs2)cc(OC)c1OC,52*,3,-20,-16,1,11
Cc1ccc(Nc2nc(-c3cccs3)cs2)nc1,35,39,-2,75*,1,71*
Cc1cccc(NC(=O)COc2ccc(-c3nn(C)c(=O)c4ccccc34)cc2)c1,12,3,10,8,9,27
C[C@H](CO)N1C[C@H](C)[C@H](CN(C)C(=O)Cc2ccccc2)OCCCC[C@H](C)Oc2ccc(NC(=O)Nc3cccc4ccccc34)cc2C1=O,.,-2,11,.,-3,.
C[C@@H]1CCCCO[C@H](CN(C)C(=O)c2ccccc2)[C@@H](C)CN([C@@H](C)CO)C(=O)c2cc(NC(=O)Nc3ccc(C(F)(F)F)cc3)ccc2O1,.,-7,94*,.,-7,.
O=C1c2cccc3c([N+](=O)[O-])ccc(c23)C(=O)N1O,2,1,52,-19,-46,12
C[C@H](CO)N1C[C@H](C)[C@@H](CN(C)C(=O)Nc2ccc(F)cc2)OCCCC[C@H](C)Oc2ccc(NC(=O)Nc3ccc4c(c3)OCO4)cc2C1=O,.,-52,5,.,4,.
O=c1cc(-c2ccccc2)[nH]n1-c1ccccc1,0,-4,9,1,3,53*
Cc1cccc2sc(NC(=O)c3ccc(OCC4CCCO4)cc3)nc12 (stereo not drawn),5,-67,-58,85*,-44,33
COc1ccc(-c2cnc3c(c2)C(=O)N([C@@H](C)CO)C[C@@H](C)[C@@H](CN(C)C(=O)NC2CCCC2)O3)cc1,.,1,-5,.,-2,.
CCc1nnc(NC(=O)c2cc3c(s2)CCCCC3)s1,-15,.,.,20,-30,-11
C/C=C/c1cnc2c(c1)C(=O)N([C@H](C)CO)C[C@@H](C)[C@H](CN(C)C(=O)Cc1ccccc1)O2,.,-5,.,.,14,.
COc1ccc2c3c(n(C)c2c1)[C@H](CO)N(Cc1nccs1)CC31CN(C(C)=O)C1,.,7,.,.,-1,.
COc1ccc(/C=C/C(=O)c2ccc([N+](=O)[O-])o2)cc1,-51,41,31,54*,7,-4
Cn1c(=O)c2c(nc(NCc3ccco3)n2C/C=C/c2ccccc2)n(C)c1=O,42*,.,.,55*,.,41
O=C(CSc1nc2ccc(Cl)cc2[nH]1)NC1CCCc2ccccc21 (stereo not drawn),-4,-12,4,63*,-18,52*
COc1ccc(NC(=O)C(=O)Nc2cccc3cccnc23)cc1OC,-24,-65,-49,105*,-10,-22
C[C@@H]1CN([C@H](C)CO)C(=O)Cc2cc(NS(C)(=O)=O)ccc2O[C@H]1CN(C)C(=O)Nc1ccc(F)cc1,.,-4,5,.,8,.
COc1ccccc1NC(=O)N[C@H]1C=C[C@@H](CC(=O)N2CCC(Cc3ccccc3)CC2)O[C@H]1CO,.,1,27,.,-18,.
Cc1ccc(CS(=O)(=O)c2ncc(Cl)c(C(=O)Nc3ccc(OC(F)F)cc3)n2)cc1,?,49,21,83*,-32,79*
O=C(NC(=S)/C(=C1\CCCCCN1)[N+](=O)[O-])c1ccccc1,40*,.,.,99*,.,87*
COC(=O)c1sc(N)c(C(=O)OC)c1Cn1ncc(Cl)c(Cl)c1=O,-15,13,63*,22,4,-22
